Source: the supplement of paper PMC6555819

Legend:
Experiment in all cases: PBM binding z-score (relative to random genomic background probes); higher = stronger binding; sequences stand for … in GC…GCGATTGACAGCGTAGAATGAAGG
[1] = system: FXR:RXRa (NR concentration 270 nM, RXRa partner concentration 90 nM)
Method in brief: (§1)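 Antibodies against each partner of ligand-free nuclear receptor dimers (one per run) detected binding on custom Agilent 4×180K protein-binding microarrays after 1 h incubation. The double-stranded probes had 34-nt variable regions carrying direct-repeat seeds, single-nucleotide variants, half-site ablations and random human genomic background sequences. Binding z-scores, from regression-normalized fluorescence, use the random background probes as reference.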

[2] = system: LXRa:RXRa (NR concentration 270 nM, RXRa partner concentration 90 nM)
Method in brief: as §1

[3] = system: LXRa homodimer (NR concentration 270 nM)
Method in brief: as §1

[4] = system: LXRb:RXRa (NR concentration 270 nM, RXRa partner concentration 90 nM)
Method in brief: as §1

[5] = system: LXRb homodimer (NR concentration 270 nM)
Method in brief: as §1

[6] = system: PPARa:RXRa (NR concentration 270 nM, RXRa partner concentration 90 nM)
Method in brief: as §1

[7] = system: PPARg:RXRa (NR concentration 180 nM, RXRa partner concentration 90 nM)
Method in brief: as §1

[8] = system: PPARg:RXRa 270nM:90nM, anti-RXR (NR concentration 270 nM, RXRa partner concentration 90 nM)
Method in brief: as §1

[9] = system: PPARg:RXRa 30nM:10nM, anti-RXR (NR concentration 30 nM, RXRa partner concentration 10 nM)
Method in brief: as §1

[10] = system: PPARg:RXRa 90nM:30nM, anti-RXR (NR concentration 90 nM, RXRa partner concentration 30 nM)
Method in brief: as §1

[11] = system: PPARg:RXRa DBDmut IVT, anti-RXR (DBD mutation: RXRa K156A/R161A, NR concentration 270 nM, RXRa partner concentration 90 nM)
Method in brief: as §1

[12] = system: PPARg:RXRa IVT, anti-PPARg (NR concentration 270 nM, RXRa partner concentration 90 nM)
Method in brief: as §1

[13] = system: PPARg DBDmut:RXRa IVT, anti-PPARg (DBD mutation: PPARg1 K132A/R137A, NR concentration 270 nM, RXRa partner concentration 90 nM)
Method in brief: as §1

[14] = system: PPARg DBDmut IVT, anti-PPARg (DBD mutation: PPARg1 K132A/R137A, NR concentration 270 nM)
Method in brief: as §1

[15] = system: PPARg homodimer (NR concentration 180 nM)
Method in brief: as §1

[16] = system: PXR:RXRa (NR concentration 270 nM, RXRa partner concentration 90 nM)
Method in brief: as §1

[17] = system: PXR homodimer (NR concentration 270 nM)
Method in brief: as §1

[18] = system: RARa:RXR (NR concentration 270 nM, RXRa partner concentration 90 nM)
Method in brief: as §1

[19] = system: RARa homodimer (NR concentration 270 nM)
Method in brief: as §1

[20] = system: RARb:RXRa (NR concentration 270 nM, RXRa partner concentration 90 nM)
Method in brief: as §1

Row | Sequence | PBM binding z-score [1] | PBM binding z-score [2] | PBM binding z-score [3] | PBM binding z-score [4] | PBM binding z-score [5] | PBM binding z-score [6] | PBM binding z-score [7] | PBM binding z-score [8] | PBM binding z-score [9] | PBM binding z-score [10] | PBM binding z-score [11] | PBM binding z-score [12] | PBM binding z-score [13] | PBM binding z-score [14] | PBM binding z-score [15] | PBM binding z-score [16] | PBM binding z-score [17] | PBM binding z-score [18] | PBM binding z-score [19] | PBM binding z-score [20]
1 | ATATGTAGGTTAGCTGGGGCCATTCAGACTAGGC | 0.601 | 1.15 | 0.0611 | 0.901 | 0.197 | 2.55 | 3.09 | 2.56 | 0.952 | 2.06 | 6.72 | 5.67 | 1.64 | 1.69 | 1.13 | 2.87 | 0.538 | 1.33 | 0.314 | 1.21
2 | ATACCAAGGTGATCGTGAGGACGTTGATACTAAC | 0.587 | 0.135 | -0.00187 | 0.0444 | -0.331 | -0.0562 | 0.622 | 0.0338 | -0.0535 | -0.287 | 0.171 | 1.03 | 0.678 | -0.134 | -0.121 | 0.502 | 0.387 | 1.03 | 0.115 | 0.704
3 | CGAACTAGGCCATCCAGGACAGTGAATACATTGA | -0.177 | -0.379 | -0.0398 | -0.306 | -0.512 | 1.64 | 2.39 | 1.71 | 0.404 | 1.19 | 6 | 5.51 | 0.953 | 0.808 | 0.048 | -0.289 | -0.148 | 0.254 | 0.507 | 0.809
4 | TGAATTAGGTTAAAGATCAGGGAACGTGGCGTCG | 0.694 | 0.724 | 0.0716 | 0.548 | 0.342 | 4.09 | 6.76 | 7.47 | 5.99 | 8.06 | 6.08 | 5.63 | 0.86 | 1.43 | 1.58 | 0.403 | 0.276 | 1.12 | 1.04 | 1.19
5 | CGAACGAGGGCATGAGTTGATATCAAATGCCGAT | 0.475 | 0.326 | -0.371 | 0.156 | -0.654 | 1.59 | 1.58 | 1.42 | 0.347 | 0.786 | 3.23 | 2.11 | 0.21 | -0.287 | 0.26 | 0.636 | -0.013 | 0.352 | -0.464 | 2.01
6 | AGAATGAGGTTATACGTAGATCAGGGAGGAAAGT | 2.22 | 1.64 | 0.0751 | 1.53 | 0.198 | 3.09 | 1.85 | 2.09 | 0.848 | 1.57 | 3.75 | 1.91 | 1.26 | 0.799 | 0.811 | 1.18 | 0.618 | 1.66 | 0.507 | 1.47
7 | TCTATTAGTTGAAGGGCAAGCGACGAGTCCGTTT | 0.609 | 1.02 | 0.0576 | 0.863 | 0.193 | 1.04 | 0.0198 | 2.29 | 3.57 | 2.98 | 2.2 | 0.635 | 0.42 | 0.671 | 0.728 | 0.841 | 0.859 | 0.478 | 0.687 | 1.53
